Compounds without any hit were thinned out: in the full panel of roughly 83,000, 20% have a hit.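 Growth was measured after 48 h exposure to one concentration of compound in 96-well plates. Values under 10 count as active.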 A number with no mark means an inactive call. The source made the active and inactive calls.
tested on: HS 578T breast; experiment: NCI-60 one-dose screen, 48 h (100 = growth as untreated, 0 = no growth, -100 = all killed); conditions: 10 µM
Description: Growth inhibition of the HS 578T human tumor cell line is measured as a screen for anti-cancer activity. Cells are grown in 96 well plates and exposed to the test compound for 48 hours. Compounds are tested at a single concentration, which is 10^-5 M for most compounds. The reported endpoint is percent growth (GI% or GIPRCNT), where numbers from 0 - 100% represent growth inhibition, and numbers from -100% - 0 represent cell death. For example, a value of 40 represents 60% growth inhibition. A value of 0 means no net growth occurred over the course of the experiment. A value of -40 indicates 40% of cells at the beginning of the experiment died by the end of the experiment. A value of -100 means all cells are dead at the end of the experiment.
NCI-60 Human Tumor Cell Lines Screen was performed using the standard one-dose NCI protocol, which is described in more detail at https://dtp.cancer.gov/discovery_development/nci-60/default.htm.
Compounds with GIPRCNT values below 10 were considered active. Activity score was based on GIPRCNT using the following formula: […]
Score is 0 for GIPRCNT values of 100 or above, 50 for GIPRCNT values of 0, and 100 for GIPRCNT values of -100.

Row | SMILES | growth
1 | NC1=NC(c2ccccc2)C2=C(N1)/C(=C/c1ccccc1)CCC2 (stereo not given) | 88.5%
2 | CC(C)(C)OC(=O)CN1CCc2c(sc3ncnc(N/N=C/c4ccccc4Br)c23)C1 | 77%
3 | Cc1cc(Cl)ccc1Nc1nc(C(F)(F)F)ccc1C(=O)N/N=C/c1cccc(O)c1 | -17.5% (active)
4 | COc1cc2cc(Oc3ccc(NC(=O)c4cc(C(F)(F)F)cc(C(F)(F)F)c4)cc3)c(C)nc2cc1OC | 73.1%
5 | COC(=O)CC[C@@H](C)[C@H]1CC[C@H]2[C@@H]3CC[C@@H]4C[C@H](O)CC[C@]4(C)[C@H]3C[C@H](O)[C@]12C | 114%
6 | Nc1nc(Cl)nc2c1ncn2C1O[C@H](CO)[C@@H](O)[C@@H]1F (stereo not given in full) | 82.5%
7 | COc1cc(-c2nn(-c3cccc(NC(=O)CCN4CCN(Cc5ccccc5)CC4)c3)cc2-c2ccncc2)ccc1Cl | 2.23% (active)
8 | O=S(=O)(NCCCNc1nccc(-c2cn(-c3ccccc3)nc2-c2ccc(Cl)c(O)c2)n1)c1ccccc1 | 67.3%
9 | CC[C@@H](C(=O)[C@@H](C)[C@@H](O)[C@H](C)[C@@H]1O[C@@H]([C@@H](CC)C(=O)N(CC)CC)CC[C@@H]1C)C1O[C@]2(C=CC(=O)[C@]3(CC[C@@](C)([C@H]4CC[C@](O)(CC)[C@H](C)O4)O3)O2)[C@H](C)C[C@@H]1C (stereo not given in full) | 28.4%
10 | OCC1OC(n2cnc3c(NCc4ccco4)ncnc32)C(O)C1O (stereo not given) | 11.5%
11 | CN(C)CCOc1cccc(NC2=C(Cl)C(=O)C(Nc3cccc(OCCN(C)C)c3)=C(Cl)C2=O)c1 | 0.785% (active)
12 | N#Cc1c(N)nc(-c2cc(F)cc(C(F)(F)F)c2)nc1-c1ccccc1F | 18.4%
13 | Cc1nc2n(c(=O)c1CCN1CCC(c3noc4cc(F)ccc34)CC1)CCC[C@@H]2O | 100%
14 | O=c1cn[nH]c2ccc(Br)cc12 | 99.4%
15 | CC(C)c1cc(N=O)cc(C(C)C)c1O | 107%
16 | O=C(CCCSc1nc(-c2ccc(Cl)cc2)cc(-c2ccc(Cl)cc2)n1)NO | 53.5%
17 | CCN1CC(CCN2CCOCC2)C(C(c2ccccc2)c2ccccc2)C1=O (stereo not given) | 104%
18 | S=c1cnc2ccccc2[nH]1 | 91.5%
19 | COc1cccc(C2C(C#N)=C(N)Oc3cc(N)ccc32)c1 (stereo not given) | 22.1%
20 | Clc1ccc(/C=C2\CCCC3C2=Nc2ccccc2NC3c2ccc(Cl)cc2)cc1 (stereo not given) | 102%

Row | SMILES | growth
21 | COc1ccc2c(c1)C(=O)/C(=C/c1ncc([N+](=O)[O-])n1C)O2 | -9.93% (active)
22 | c1cncc(-c2csc(-c3c[nH]c4ccccc34)n2)c1 | 90.6%
23 | O=[N+]([O-])c1cccc(/C=N/NC(=S)NC23CC4CC(CC(C4)C2)C3)c1 | 67.5%
24 | COc1ccc(C(=O)c2cc3c(OC)c(OC)c(OC)cc3[nH]2)cc1 | 51.8%
25 | CC(=O)OC/C=C(/C)C[P+](c1ccccc1)(c1ccccc1)c1ccccc1 | 87.9%
26 | c1ccc(/C(=N\Nc2ccc3ccccc3n2)c2ccccn2)cc1 | 14.7%
27 | Cc1cc(CCNC=O)c(C)c2c1sc1ccccc12 | 54%
28 | CC(C)N(CCOc1cccc(-c2nc3sccn3c2-c2ccnc(S(C)(=O)=O)n2)c1)C(C)C | 95.8%
29 | COc1cc2c3c(n([C@H]4CCOC4)c(=O)c2cc1OC)-c1cc2c(cc1C3=O)OCO2 | 107%
30 | N#CC1=C(N)Oc2cc(N)ccc2C1c1cccnc1 (stereo not given) | 82.4%
31 | CC1C(=NC(=O)c2cnccn2)C(C)C(c2ccc(Cl)cc2)NC1c1ccncc1 (stereo not given) | 125%
32 | CCN1C(=O)CC(SC2CC(=O)N(CC)C2=O)C1=O (stereo not given) | 101%
33 | O=C(CSc1nnc(-c2ccc(Cl)cc2)o1)Nc1ccc(C(=O)/C=C/c2ccc(Cl)cc2)cc1 | 95.9%
34 | Cc1ccc(C2=NN(c3ccc(S(C)(=O)=O)cc3)C(=O)CC2)cc1 | -1.17% (active)
35 | COc1cc(N)c2ncccc2c1SC | 92.5%
36 | CC(=O)Nc1cc2c(cc1Cl)Cc1cc(Cl)ccc1-2 | 78.6%
37 | CS(=O)(=O)c1nccc(-c2c(-c3cccc(OCCc4ccccc4)c3)nc3sccn23)n1 | 92.4%
38 | Cc1cn(-c2cccc(NC(=O)c3ccc(C)c(Nc4nccc(-c5cccnc5)n4)c3)c2)cn1 | -8.85% (active)
39 | O=C1CC(=O)N(C(=O)c2nn(-c3ccc(Cl)cc3)cc2O)N1 | 121%
40 | COc1cc2c(Nc3ccc(S(N)(=O)=O)cc3)ncnc2c(OC)c1OC | 96%
